Assay results as given in PubChem BioAssay (NCATS).
Inconclusive results are not listed. Entries that show only a call come without a potency. The source made the active and inactive calls. The call rests on the fitted dose curve; in most records, active means well fitted curve in the direction sought with a large enough effect; inconclusive means small, poorly fitted or top-dose-only effect, or another doubt; inactive means no such curve, though single readings can be large; an effect the other way counts as inactive or inconclusive.

Key:
[1] = OV-KATE Cancer Cell Toxicity qHTS against the NCATS CANVASS Library (AID 1347345)
How it was run: (§1)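 ATP content after 72 h treatment, detected by CellTiter-Glo luminescence (15min room-temperature development), reflects cell viability. Wells contained 1000 cells and received compounds at 11 concentrations.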

[2] = HPAF-II Cancer Cell Toxicity qHTS against the NCATS CANVASS Library (AID 1347346); further: series mostly up to about 38 µM; nearly all actives have a fitted effect of over 55% in size
How it was run: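 1000 HPAF-II cells/well; 4 h pre-incubation; 11-pnt compound titration; 72 h, 37 degrees C/5% CO2; CellTiter-Glo, 15 min RT; luminescence read.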

[3] = UWB1.289 Cancer Cell Toxicity qHTS against the NCATS CANVASS Library (AID 1347347); further: nearly all actives have a fitted effect of over 60% in size; further: potency means the concentration at half of the fitted maximal effect
How it was run: as §1

[4] = OV-SAHO Cancer Cell Toxicity qHTS against the NCATS CANVASS Library (AID 1347348); further: nearly all actives have a fitted effect of over 55% in size; further: potency means the concentration at half of the fitted maximal effect
How it was run: as §1

[5] = Panc-1005 Cancer Cell Toxicity qHTS against the NCATS CANVASS Library (AID 1347349); further: series mostly up to about 38 µM; nearly all actives have a fitted effect of over 60% in size
How it was run: as §1

[6] = SW1088 Cancer Cell Toxicity qHTS against the NCATS CANVASS Library (AID 1347350); further: nearly all actives have a fitted effect of over 75% in size
How it was run: as §1

[7] = COV-362 Cancer Cell Toxicity qHTS against the NCATS CANVASS Library (AID 1347352); further: series mostly up to about 38 µM
How it was run: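 1000 cells/well, 4 h pre-incubation 37 °C/5% CO2; 11-pnt titration; 72 h; CellTiter-Glo 15 min RT, luminescence.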

[8] = A2780 Cisplatin Sensitive Ovarian Cancer Cell Toxicity qHTS against the NCATS CANVASS Library (AID 1347353); further: nearly all actives have a fitted effect of over 60% in size
How it was run: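 750 cells/well, 4 h settle; 11-pt cpd titration; 72 h, 37 °C, 5% CO2; ATPLite 10 min RT; luminescence read.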

[9] = target: Luciferin 4-monooxygenase (Photinus pyralis) (UniProt P08659); experiment: Firefly luciferase counterscreen qHTS: Assay Interference Panel against the NCATS CANVASS Library (AID 1347363); further: potency means the concentration at half of the fitted maximal effect
How it was run: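 Purified P. pyralis luciferase was added to compounds (11-point series) preincubated 15 min at room temperature with substrate containing 0.013 mM D-luciferin and 0.013 mM ATP; luminescence was read after 5 min.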

[10] = KB-8-5-11 Cancer Cell Toxicity qHTS against the NCATS CANVASS Library (AID 1347364); further: nearly all actives have a fitted effect of over 75% in size
How it was run: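 CellTiter-Glo luminescence after 72 h exposure; 500 KB-8-5-11 cells/well, DMEM/10% FBS, 37C, 5% CO2; compounds in 11-pt qHTS. Follow-up confirmation included medium with 1uM tariquidar.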

[11] = target: Nuclear receptor subfamily 1 group I member 3 (Homo sapiens) (UniProt Q14994); experiment: qHTS for Constitutive Androstane Receptor (CAR) Antagonist screened against the NCATS CANVASS Library (AID 1347372);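 further: cells stimulated with 50 nM CITCO agonist so inhibition reflects antagonism; luciferase from CYP2B6 promoter reporter driven by hCAR in HepG2 cells; series mostly up to about 46 µM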
How it was run: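 Cells were seeded and left 4hr to attach, then received compound at 11 concentrations and 50 nM CITCO. Following 24hr incubation, fluorescence viability and luciferase luminescence were read sequentially.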

[12] = qHTS for Hypoxia signaling pathway (HIF-1) antagonists against the NCATS CANVASS Library (AID 1347374); further: nearly all actives have a fitted effect of over 60% in size; further: potency means the concentration at half of the fitted maximal effect
How it was run: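 Beta-lactamase reporter under HRE control in ME-180 cells; CoCl2 stimulus (60 uM solution as added), compounds 11-pt qHTS, 17 h 37C. CCF4 dye 2 h RT, 460/530 nm emission. CellTiter-Glo viability in same wells.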

[13] = DH5-alpha competent E. coli microbial cell viability qHTS against the NCATS CANVASS Library (AID 1347377); conditions: outcome: dose series up to 46.1 µM unless noted
How it was run: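 Luminescent ATP read-out (BacTiter-Glo, 20 min RT) after overnight 37C culture of DH5-alpha E. coli with compounds; daunomycin control at 0.2 nM–9.2 uM final.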

[14] = Cytotoxicity qHTS for assessment of Hepg2 cells membrane integrity screened against the NCATS CANVASS Library (AID 1347387)
How it was run: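 LDH release read by fluorescence (560 nm ex/590 nm em) after CytoTox-ONE addition and 10 min RT; signal tracks lysed cells. HepG2, 2000 cells/well, plated overnight; compound 5 hr, 37C, 5% CO2, final 0.59 nM - 46 uM, 11 points.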

[15] = qHTS for activators of Nrf2/ARE signaling pathway screened against the NCATS CANVASS Library (AID 1347391); further: nearly all actives have a fitted effect of over 60% in size; further: potency means the concentration at half of the fitted maximal effect
How it was run: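 HepG2 ARE-bla; cpd 11-pt qHTS, 16 h 37C/5% CO2; CCF4 substrate 2 h RT; read ex 405 / em 460 + 530 nm. Viability by CellTiter-Glo luminescence, 30 min RT.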

[16] = qHTS for inhibitors of ER calcium dysfunction: SERCaMP assay screened against the NCATS CANVASS Library (AID 1347393); further: nearly all actives have a fitted effect of over 40% in size; further: potency means the concentration at half of the fitted maximal effect
How it was run: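 qHTS in SH-SY5Y reporter cells: 16 h compound pretreatment, 4 h thapsigargin, then secreted Gaussia luciferase measured by luminescence.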

[17] = HEK293 12hr Apoptosis Induction qHTS against the NCATS CANVASS Library (AID 1347361)
How it was run: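 HEK293 cells (500/well) were exposed to an 11-point qHTS concentration series for 12 hours at 37 degrees C. Caspase-3/7 activity was then read by DEVD-substrate luciferase luminescence after 15 min at room temperature.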

[18] = Inflammasome Signaling qHTS Counterscreen: IL-1-beta AlphaLISA counterscreen against the NCATS CANVASS Library (AID 1347381);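 further: cell-free check with purified IL-1β in medium and no THP-1 cells; series mostly up to about 57 µM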
How it was run: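 Here, no cellular stimulation occurs; compounds in an 11-point series meet 4 pg purified IL-1-beta directly. Bead-based AlphaLISA detection follows (1 h acceptor/antibody, then 30 min donor, dark, room temperature), with excitation at 680 nm.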

[19] = qHTS for Antimalaria activity screened against the NCATS CANVASS Library (AID 1347380); further: nearly all actives have a fitted effect of over 40% in size; further: potency means the concentration at half of the fitted maximal effect
How it was run: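 SYBR Green fluorescence (ex 485, em 535 nm) read after saponin/Triton lysis and 18 h further incubation; Dd2 asexual blood-stage parasites, 72 h compound exposure, 11-pt concentration series, 2.5% hematocrit, 0.3% parasitemia.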

[20] = 10-beta competent E. coli microbial cell viability qHTS against the NCATS CANVASS Library (AID 1347376); further: series mostly up to about 46 µM
How it was run: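 Luminescence from BacTiter-Glo ATP detection served as the viability read-out; bacteria (0.2 OD) had been incubated overnight at 37C with pin-transferred compounds at 11 concentrations.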

Luciferin 4-monooxygenase (Photinus pyralis), sequence (P08659 whole entry, looked up): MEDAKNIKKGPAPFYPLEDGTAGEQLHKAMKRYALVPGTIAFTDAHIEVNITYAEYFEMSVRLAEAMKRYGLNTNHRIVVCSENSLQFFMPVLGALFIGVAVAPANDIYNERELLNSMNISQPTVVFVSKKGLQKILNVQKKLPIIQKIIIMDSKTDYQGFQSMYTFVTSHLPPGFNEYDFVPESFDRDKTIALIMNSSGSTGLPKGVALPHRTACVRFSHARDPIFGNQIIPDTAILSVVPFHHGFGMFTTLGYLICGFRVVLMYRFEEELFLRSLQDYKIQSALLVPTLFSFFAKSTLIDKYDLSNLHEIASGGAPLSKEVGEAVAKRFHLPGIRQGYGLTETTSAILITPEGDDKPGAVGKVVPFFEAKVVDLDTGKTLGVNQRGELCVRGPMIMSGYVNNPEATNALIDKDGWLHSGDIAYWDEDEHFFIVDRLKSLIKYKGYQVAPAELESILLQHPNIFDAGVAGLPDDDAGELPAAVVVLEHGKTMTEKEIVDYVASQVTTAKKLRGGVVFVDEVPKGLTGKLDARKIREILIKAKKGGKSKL
Nuclear receptor subfamily 1 group I member 3 (Homo sapiens), sequence (Q14994 whole entry, looked up): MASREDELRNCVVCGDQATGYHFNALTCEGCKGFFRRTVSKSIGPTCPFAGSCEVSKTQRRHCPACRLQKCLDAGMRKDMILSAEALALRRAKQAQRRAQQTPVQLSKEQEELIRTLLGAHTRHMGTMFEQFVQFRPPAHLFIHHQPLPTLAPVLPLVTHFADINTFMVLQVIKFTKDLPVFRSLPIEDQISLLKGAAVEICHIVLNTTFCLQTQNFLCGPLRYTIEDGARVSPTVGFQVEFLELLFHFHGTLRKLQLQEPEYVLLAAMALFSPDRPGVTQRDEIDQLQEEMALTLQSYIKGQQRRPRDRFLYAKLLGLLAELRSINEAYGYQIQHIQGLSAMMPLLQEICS

SMILES | Potency [1] | Potency [2] | Potency [3] | Potency [4] | Potency [5] | Potency [6] | Potency [7] | Potency [8] | Potency [9] | Potency [10] | Potency [11] | Potency [12] | outcome [13] | outcome [14] | Potency [15] | Potency [16] | outcome [17] | outcome [18] | Potency [19] | outcome [20]
C=C1CCC2C(C)(C(=O)O)CCC(CC/C(C)=C/C(=O)NC(CCC(N)=O)C(=O)O)[C@@]2(C)C1 (stereo not given in full) | inactive | inactive | inactive | inactive | inactive | inactive | inactive | inactive | inactive | inactive | inactive | inactive | inactive | inactive | inactive | inactive |  |  |  | 
COc1ccc(-c2oc3cc(OC)cc(OC)c3c(=O)c2O)cc1 | inactive | inactive | 18.8 µM (active) | inactive | inactive |  | inactive |  | inactive |  | inactive | 0.472 µM (active) | inactive | inactive | inactive |  | inactive | inactive |  | 
O=C1CC(c2ccc(O)cc2)Oc2cc(O)ccc21 (stereo not given) | inactive | inactive |  | inactive | inactive | inactive | inactive |  |  | inactive | inactive | inactive | inactive | inactive |  | 30.5 µM (active) | inactive |  | inactive | 
O=C1c2c(O)cc(O)cc2OC(c2ccc(O)cc2)C1O (stereo not given) | inactive | inactive | inactive | inactive | inactive | inactive | inactive | inactive |  | inactive | inactive |  | inactive | inactive | inactive |  | inactive | inactive | 0.0053 µM (active) | inactive
C=C1[C@@]2(C)CC3C4(C)CCC(O)C(C)(C)C4CCC3(C)[C@]1(C(=O)OC)C(=O)C(C)(O)C2=O (stereo not given in full) | inactive | inactive | inactive | inactive | inactive | inactive | inactive | inactive | inactive | inactive | inactive | inactive | inactive | inactive | inactive | 8.6 µM (active) | inactive | inactive | inactive | inactive
COC1C(C)OC(OCC23C[C@@H]4[C@H](C)CC[C@H]4C4(C=O)CC2C=C(C(C)C)C34C(=O)O)[C@@H](O)[C@H]1O (stereo not given in full) | inactive | inactive | inactive | inactive | inactive | inactive | inactive | inactive |  | inactive |  | inactive | inactive |  | inactive | inactive | inactive | inactive | inactive | inactive
C[C@@]12CCC[C@@](C)(C(=O)O)[C@H]1C[C@@H](O)[C@@]13C[C@@H](CC[C@@H]21)[C@](C)(O)C3 | inactive | inactive | inactive | inactive | inactive | inactive | inactive | inactive | inactive | inactive | inactive | inactive | inactive |  | inactive | inactive | inactive |  | inactive | 
O=c1cc(-c2ccc(O)cc2)oc2cc(O)c([C@@H]3OC(CO)[C@H](O)[C@@H](O)[C@H]3O)c(O)c12 (stereo not given in full) | inactive | inactive | inactive | inactive | inactive | inactive | inactive | inactive | inactive | inactive |  | inactive | inactive | inactive | inactive | inactive | inactive | inactive | inactive | inactive
CC(C)=CCCC(C)(O)[C@H]1CC=C(C)C(O)C1 (stereo not given in full) | inactive | inactive | inactive | inactive | inactive | inactive | inactive | inactive |  | inactive |  | inactive | inactive |  | inactive | inactive | inactive | inactive |  | inactive
C/C=C1/C2=CCCN3C(=O)O[C@H]([C@H]1O)[C@H]23 | inactive | inactive |  | inactive | inactive | inactive | inactive | inactive | inactive |  |  | inactive | inactive | inactive | inactive | inactive |  | inactive |  | 
O=C1CC(c2ccc(O)cc2)Oc2ccccc21 (stereo not given) | inactive | inactive | 3.75 µM (active) | 13.3 µM (active) | inactive | inactive | inactive |  | 5.44 µM (active) | inactive |  | inactive |  |  |  | 34.3 µM (active) | inactive | inactive | inactive | 
C=CC(C)(C)C(=O)[C@@H](C)[C@@H]1CC[C@@](C)(C=C)O1 | inactive | inactive | inactive | inactive | inactive | inactive | inactive | inactive | inactive | inactive | inactive | inactive | inactive | inactive | inactive | inactive | inactive | inactive | inactive | inactive
COc1c(O)cc(O)c2c(=O)cc(-c3ccccc3)oc12 | inactive | inactive |  | inactive | inactive | inactive | inactive |  | inactive |  |  | 10.6 µM (active) | inactive | inactive |  | inactive | inactive |  | inactive | inactive
CO[C@@H](C[C@@H](C)[C@@H](O)/C=C/C=C/CNC(=O)C(C)(C)[C@H](O)\C(C)=C/C=C\C=C\Cc1cnco1)[C@]1(O)[C@@H](C)C(=O)N(C)[C@@]12COC2=O | inactive | inactive | inactive | inactive | inactive | inactive | inactive | inactive |  | inactive | inactive | inactive | inactive | inactive | inactive | inactive | inactive |  |  | inactive
O=C1OC(CCO)c2cccc(O)c21 (stereo not given) | inactive | inactive | inactive | inactive | inactive | inactive | inactive | inactive | inactive | inactive |  | inactive | inactive |  | inactive | inactive | inactive | inactive | inactive | inactive
CC(=O)N[C@H](C)c1nc(/C=C/C=C/C(=O)CC2CC(=O)CC[C@]2(C)O)cs1 (stereo not given in full) | inactive | inactive | inactive | inactive | inactive | inactive | inactive |  | inactive | inactive |  | inactive | inactive | inactive | inactive | inactive | inactive | inactive | inactive | inactive
COc1cc2ccc(=O)oc2c(O)c1O[C@@H]1O[C@H](CO)[C@@H](O)[C@H](O)[C@H]1O | inactive | inactive | inactive |  |  | inactive | inactive | inactive | inactive | inactive | inactive | inactive | inactive | inactive | inactive |  | inactive | inactive |  | inactive
CC1=C(C)C(=O)OC(C(C)C2(O)CCC3C4C5OC5C5(O)CC=CC(=O)C5(C)C4CCC32C)C1 (stereo not given) | inactive | inactive |  |  |  | inactive |  |  | inactive | inactive |  | inactive |  |  | 18.6 µM (active) |  | inactive |  |  | inactive
